Measured values: PubChem BioAssay AID1159580 (chemical genetic matrix, 2015)
Values joined by “and” are separate entries in the source; they are usually repeats but may differ in a detail not shown here. Identical values can stand only once. The campaign covered roughly 5,500 compounds. About 2,000 (36%) were called active. Another 18% or so got no clear call; they are omitted. Rule as the data show it: active = normalized growth mostly below about 0.91 (no sharp cut-off); inconclusive = no clear call, values can overlap the other calls; inactive = mostly above about 0.92. The list shows a part of the results.

Test: chemical genetic growth profiling, strain panel (AID 1159580);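 also: tested at 20 µM; growth read once vehicle control cultures reached saturation at 30 °C; 1 = growth at the plate median or of vehicle wells; lower values mean less growth of the strain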
Conditions: S. cerevisiae deletion strains, growth OD

Measured: normalized growth

CC(=O)OCC(=O)[C@@]1(O)[C@H](C)CC2C3CCC4=CC(=O)C=C[C@]4(C)[C@@]3(F)[C@@H](O)C[C@@]21C (some centres undefined)
inactive: locus YAL013W, strain DEP1, hits give low values 1.01 | locus YAL021C, strain ccr4, hits give low values 0.959 | locus YAL026C, strain drs2, hits give low values 1 | locus YAL030W, strain snc1, hits give low values 0.969 | locus YBL061C, strain skt5, hits give low values 0.985 | locus YBR009C, strain hhf1, hits give low values 0.983 | locus YBR021W, strain FUR4, hits give low values 0.995 | locus YBR023C, strain chs3, hits give low values 0.978 | locus YBR171W, strain sec66, hits give low values 0.957 | locus YBR229C, strain ROT2, hits give low values 1.01 | locus YBR231C, strain swc5, hits give low values 0.962 | locus YBR279W, strain paf1, hits give low values 0.991 | locus YCL011C, strain gbp2, hits give low values 0.988 | locus YCL016C, strain dcc1, hits give low values 1.01 | locus YCL029C, strain bik1, hits give low values 1 | locus YCL061C, strain MRC1, hits give low values 0.98 | locus YCL069W, strain vba3, hits give low values 0.987 | locus YCR088W, strain abp1, hits give low values 0.984 | locus YDL005C, strain med2, hits give low values 0.964 | locus YDL035C, strain GPR1, hits give low values 1.03 | locus YDL040C, strain nat1, hits give low values 0.961 | locus YDL074C, strain BRE1, hits give low values 1.01 | locus YDL101C, strain DUN1, hits give low values 0.999 | locus YDL134C, strain PPH21, hits give low values 1.02 | locus YDL185W, strain tfp1, hits give low values 1.01 | locus YDL192W, strain arf1, hits give low values 0.998 | locus YDR001C, strain nth1, hits give low values 0.951 | locus YDR069C, strain doa4, hits give low values 0.948 | locus YDR101C, strain arx1, hits give low values 1.02 | locus YDR137W, strain rgp1, hits give low values 0.997 | locus YDR150W, strain NUM1, hits give low values 1.01 | locus YDR159W, strain sac3, hits give low values 0.962 | locus YDR162C, strain NBP2, hits give low values 1.02 | locus YDR195W, strain ref2 0.933 | locus YDR297W, strain sur2, hits give low values 0.988 | locus YDR318W, strain mcm21, hits give low values 0.999 | locus YDR334W, strain swr1, hits give low values 0.948 | locus YDR335W, strain msn5, hits give low values 0.966 | locus YDR388W, hits give low values 0.997 | locus YDR392W, strain spt3, hits give low values 1.07 | locus YDR502C, strain sam2, hits give low values 0.998 | locus YEL003W, strain gim4, hits give low values 0.981 | locus YEL037C, strain rad23, hits give low values 0.98 | locus YEL061C, strain CIN8 (second series), hits give low values 0.975 | locus YEL061C, strain CIN8, hits give low values 1.01 | locus YER015W, strain faa2, hits give low values 0.985 | locus YER016W, strain bim1, hits give low values 1.04 | locus YER110C, hits give low values 0.995 | locus YER111C, strain swi4, hits give low values 0.986 | locus YER155C, strain BEM2 (second series), hits give low values 0.967 | locus YER155C, strain BEM2, hits give low values 0.999 | locus YER167W, strain BCK2, hits give low values 1.01 | locus YFR010W, strain ubp6, hits give low values 0.958 | locus YGL078C, strain dbp3, hits give low values 0.997 | locus YGL086W, strain mad1, hits give low values 1 | locus YGL167C, strain pmr1, hits give low values 0.954 | locus YGL173C, strain kem1, hits give low values 0.961 | locus YGL227W, strain vid30, hits give low values 0.974 | locus YGL240W, strain doc1, hits give low values 0.949 | locus YGL248W, strain PDE1, hits give low values 1 | locus YGL253W, strain hxk2, hits give low values 0.984 | locus YGR078C, strain PAC10, hits give low values 1.01 | locus YGR135W, strain pre9, hits give low values 0.993 | locus YGR252W, strain gcn5, hits give low values 0.955 | locus YHR013C, strain ard1, hits give low values 0.998 | locus YHR027C, strain rpn1, hits give low values 0.982 | locus YHR030C, strain SLT2, hits give low values 1.01 | locus YHR079C, strain IRE1 (second series), hits give low values 0.996 | locus YHR079C, strain IRE1, hits give low values 1.01 | locus YHR094C, strain hxt1, hits give low values 0.995 | locus YHR129C, strain ARP1, hits give low values 1.01 | locus YHR142W, strain chs7, hits give low values 0.961 | locus YHR200W, strain rpn10, hits give low values 0.995 | locus YIL066C, strain RNR3, hits give low values 1.02 | locus YIL073C, strain SPO22, hits give low values 0.99 | locus YIL125W, strain kgd1, hits give low values 0.997 | locus YIR030C, strain dcg1, hits give low values 1 | locus YJL092W, strain hpr5, hits give low values 0.977 | locus YJL095W, strain BCK1 (second series), hits give low values 0.968 | locus YJL095W, strain BCK1, hits give low values 1.02 and 1.01 | locus YJL115W, strain asf1, hits give low values 0.951 | locus YJL129C, strain trk1, hits give low values 0.956 | locus YJL134W, strain LCB3, hits give low values 1.01 | locus YJL154C, strain vps35, hits give low values 0.964 | locus YJL164C, strain tpk1, hits give low values 1 | locus YJL166W, strain qcr8, hits give low values 0.915 | locus YJL168C, strain set2, hits give low values 1.01 | locus YJL187C, strain SWE1 (second series), hits give low values 1.01 | locus YJR043C, strain POL32, hits give low values 1 | locus YJR066W, strain TOR1, hits give low values 0.988 | locus YKL009W, strain mrt4, hits give low values 1 | locus YKL068W, hits give low values 0.998 | locus YKL085W, strain MDH1 (second series), hits give low values 1.03 | locus YKL085W, strain MDH1, hits give low values 1.03 | locus YKL160W, strain elf1, hits give low values 0.971 | locus YKL190W, strain CNB1, hits give low values 1.01 | locus YKR001C, strain vps1, hits give low values 0.988 | locus YKR026C, strain gcn3, hits give low values 0.964 | locus YKR091W, strain srl3, hits give low values 0.97 | locus YLL001W, strain dnm1, hits give low values 0.926 | locus YLL026W, hits give low values 0.991 | locus YLL041C, strain sdh2, hits give low values 0.955 | locus YLR027C, strain aat2, hits give low values 0.979 | locus YLR039C, strain RIC1, hits give low values 1.02 | locus YLR058C, strain SHM2, hits give low values 1.01 | locus YLR102C, strain apc9, hits give low values 0.993 | locus YLR113W, strain HOG1, hits give low values 1.02 | locus YLR221C, strain rsa3, hits give low values 1.02 | locus YLR258W, strain gsy2, hits give low values 0.992 | locus YLR262C, strain YPT6 (second series), hits give low values 0.92 | locus YLR262C, strain YPT6, hits give low values 1.02 | locus YLR268W, strain sec22, hits give low values 1.01 | locus YLR320W, strain mms22, hits give low values 1.02 | locus YLR330W, strain CHS5, hits give low values 1.01 | locus YLR342W, strain FKS1 (second series), hits give low values 1.04 | locus YLR342W, strain FKS1, hits give low values 0.969 | locus YLR357W, strain rsc2, hits give low values 0.982 | locus YLR370C, strain arc18, hits give low values 0.98 | locus YLR371W, strain rom2, hits give low values 0.997 | locus YLR384C, strain iki3, hits give low values 0.965 | locus YLR418C, strain cdc73, hits give low values 0.954 | locus YML016C, strain PPZ1, hits give low values 1.01 | locus YML032C, strain rad52, hits give low values 0.997 | locus YML120C, strain ndi1, hits give low values 0.973 | locus YML124C, strain tub3, hits give low values 1.03 | locus YMR058W, strain fet3, hits give low values 0.97 | locus YMR078C, strain ctf18, hits give low values 0.998 | locus YMR125W, strain sto1, hits give low values 0.963 | locus YMR129W, hits give low values 0.988 | locus YMR205C, strain PFK2, hits give low values 0.958 | locus YMR223W, strain ubp8, hits give low values 0.999 | locus YMR231W, strain pep5, hits give low values 0.965 | locus YMR307W, strain GAS1, hits give low values 0.959 | locus YNL067W, strain RPL9B, hits give low values 1.01 | locus YNL071W, strain lat1, hits give low values 0.992 | locus YNL183C, strain NPR1, hits give low values 0.974 | locus YNL209W, strain ssb2, hits give low values 0.993 | locus YNL233W, strain BNI4, hits give low values 1.01 | locus YNL248C, strain rpa49, hits give low values 1.01 | locus YNL250W, strain rad50, hits give low values 0.975 | locus YNL271C, strain bni1, hits give low values 1 | locus YNL298W, strain CLA4, hits give low values 0.989 | locus YNL307C, strain MCK1, hits give low values 0.998 | locus YNL322C, strain KRE1 (second series), hits give low values 0.961 | locus YNL322C, strain KRE1, hits give low values 0.995 | locus YNR049C, strain mso1, hits give low values 0.982 | locus YNR052C, strain pop2, hits give low values 1.01 | locus YOL012C, strain htz1 0.869 | locus YOL147C, strain pex11, hits give low values 0.999 | locus YOR001W, strain rrp6, hits give low values 0.963 | locus YOR061W, strain CKA2, hits give low values 1.02 | locus YOR069W, strain VPS5, hits give low values 1.01 | locus YOR070C, strain gyp1, hits give low values 0.99 | locus YOR080W, strain dia2, hits give low values 0.946 | locus YOR083W, strain WHI5, hits give low values 0.978 | locus YOR106W, strain vam3, hits give low values 0.927 | locus YOR136W, strain idh2, hits give low values 0.994 | locus YOR144C, strain elg1, hits give low values 0.999 | locus YOR184W, strain ser1, hits give low values 1.01 | locus YOR231W, strain MKK1, hits give low values 1.03 | locus YOR265W, strain rbl2, hits give low values 0.982 | locus YOR270C, strain vph1, hits give low values 0.95 | locus YOR290C, strain snf2, hits give low values 1 | locus YOR316C, strain cot1, hits give low values 1 | locus YPL051W, strain arl3, hits give low values 1.01 | locus YPL078C, strain atp4, hits give low values 0.934 | locus YPL106C, strain sse1, hits give low values 0.969 | locus YPL240C, strain hsp82, hits give low values 0.969 | locus YPL256C, strain CLN2, hits give low values 1.03 | locus YPR119W, strain clb2, hits give low values 0.997 | locus YPR141C, strain kar3, hits give low values 0.99 | locus YPR163C, strain tif3, hits give low values 0.996 | locus YPR167C, strain met16, hits give low values 1 | strain wtn01, hits give low values 0.997
